Out of some 39,000 compounds screened, about 1,500 (3.8%) were called active. The entries come from a sample that favours actives as a whole.
Each compound was assayed on HSkMC (human skeletal muscle cells) (assay: cytotoxicity call (relative viability < 0.9)). Conditions: 10 µM.

Compound | cytotoxicity call
COc1ccc(-c2cc(=O)c3c(O)cc(O[C@@H]4O[C@H](CO[C@H]5O[C@H](C)[C@@H](O)[C@H](O)[C@@H]5O)[C@@H](O)[C@H](O)[C@H]4O)cc3o2)cc1O | inactive
C[C@H](CO)N1C[C@H](C)[C@H](CN(C)S(=O)(=O)c2cccs2)Oc2ccc(NS(=O)(=O)c3cccs3)cc2C1=O | inactive
Cn1nnc2c(N3CCC(O)CC3)ncnc21 | inactive
CO[C@@H]1CN(C)C(=O)c2cc(NC(=O)Nc3ccccc3F)ccc2OC[C@@H](C)N(CCC(F)(F)F)C[C@H]1C | inactive
C[C@H](CO)N1C[C@H](C)[C@H](CN(C)Cc2ccc(-c3ccccc3)cc2)Oc2c(NC(=O)Nc3ccccc3)cccc2C1=O | inactive
O=C(C[C@@H]1C[C@H]2c3cc(NS(=O)(=O)c4ccc(F)cc4)ccc3O[C@H]2[C@H](CO)O1)NCc1ccccn1 | inactive
Cc1noc(C)c1NC(=O)N(C)C[C@H]1Oc2ccc(NC(=O)CCN3CCOCC3)cc2CC(=O)N([C@H](C)CO)C[C@@H]1C | inactive
C[C@@H]1CN([C@H](C)CO)C(=O)c2cccc(NC(=O)Nc3ccc(C(F)(F)F)cc3)c2O[C@@H]1CN(C)C(=O)Nc1ccc2c(c1)OCO2 | inactive
CC(=O)NCC(=O)N1CCC2(CC1)CN(c1cnn(C)c1)C(=O)CO2 | inactive
C[C@@H]1CN([C@H](C)CO)C(=O)Cc2cc(NS(=O)(=O)c3ccccc3)ccc2O[C@H]1CN(C)Cc1ccc(Cl)c(Cl)c1 | active
C[C@@H]1CCCCO[C@H](CN(C)Cc2ccc3c(c2)OCO3)[C@@H](C)CN([C@@H](C)CO)C(=O)c2cc(NC(=O)NC3CCCCC3)ccc2O1 | inactive
CC(C)(C)OC(=O)N[C@H]1CCCCC/C=C\[C@@H]2C[C@@]2(C(=O)NS(=O)(=O)C2CC2)NC(=O)[C@@H]2C[C@@H](OC(=O)N3Cc4cccc(F)c4C3)CN2C1=O | inactive
CC(C)=CCc1c2c(c3occ(-c4ccc(O)cc4)c(=O)c3c1O)C=CC(C)(C)O2 | inactive
C[C@@H]1CN([C@@H](C)CO)C(=O)c2cccc(NC(=O)c3nc4ccccc4s3)c2O[C@@H]1CN(C)Cc1ccc(C(F)(F)F)cc1 | inactive
CCCCCCc1nc(CCCc2cc3c(c(CCCCCC)n2)[Si](C(C)C)(C(C)C)O[C@H]3c2ccccc2)cc2c1[Si](C(C)C)(C(C)C)O[C@H]2c1ccccc1 | inactive
COc1ccc(NC(=O)Nc2ccc3c(c2)CC(=O)N([C@H](C)CO)C[C@@H](C)[C@H](CN(C)C(=O)Nc2cccc4ccccc24)O3)cc1 | inactive
C[C@H](CO)N1C[C@H](C)[C@H](CN(C)Cc2ccc(C(=O)O)cc2)Oc2ccc(NC(=O)Nc3ccc(C(F)(F)F)cc3)cc2CC1=O | inactive
C[C@@H]1CCCCO[C@@H](CN(C)Cc2ccncc2)[C@H](C)CN([C@H](C)CO)C(=O)c2cc(NC(=O)Nc3ccc(C(F)(F)F)cc3)ccc2O1 | inactive
CO[C@@H]1CN(C)C(=O)c2ccc(NC(=O)CC(F)(F)F)cc2OC[C@H](C)N(C(=O)C2CCOCC2)C[C@H]1C | inactive
COc1cc([C@@H]2c3cc4c(cc3[C@@H](O[C@@H]3O[C@@H]5CO[C@@H](C)O[C@H]5[C@H](O)[C@H]3O)[C@H]3COC(=O)[C@H]23)OCO4)cc(OC)c1O | active
COc1ccc2c3c([nH]c2c1)[C@H](CO)N(C[C@]13CCN(CC1)C(=O)Nc1cccc(c1)F)C(=O)c1ccc(cc1)F | inactive
C[C@@H]1CCCCO[C@@H](CN(C)C(=O)Nc2ccccc2)[C@H](C)CN([C@@H](C)CO)C(=O)c2cc(NC(=O)Nc3cccc4ccccc34)ccc2O1 | inactive
O=c1[nH]c2ccc(F)cc2[nH]1 | inactive

Compound | cytotoxicity call
C[C@@H]1CN([C@H](C)CO)C(=O)c2cc(NS(=O)(=O)c3ccccc3)ccc2O[C@@H](C)CCCCO[C@H]1CN(C)S(=O)(=O)c1ccc(Cl)cc1 | active
C[C@@H]1CN([C@@H](C)CO)C(=O)c2c(c3ccccc3n2C)-c2ccccc2CO[C@@H]1CN(C)Cc1ccc(C(F)(F)F)cc1 | inactive
C[C@@H]1CN([C@H](C)CO)C(=O)c2cc(NC(=O)c3ccncc3)ccc2O[C@@H]1CN(C)S(=O)(=O)c1cn(C)cn1 | inactive
C[C@@H]1CN([C@@H](C)CO)S(=O)(=O)c2ccc(-c3cncnc3)cc2O[C@@H]1CN(C)C(=O)Cc1cccnc1 | inactive
CCOCCOCCOc1oc(C(=O)NC2CCCCC2)c(-c2ccc(Cl)cc2)c1S(=O)(=O)c1ccc(Cl)cc1 | inactive
C=CC(=O)Nc1cccc(Nc2nc(Nc3ccc(NC4CN(CCF)C4)cc3OC)ncc2C(F)(F)F)c1 | active
N[C@H](C(=O)O)[C@@H](OCc1ccccc1)C(=O)O | inactive
C[C@@H]1CN([C@@H](C)CO)C(=O)Cc2cc(NC(=O)CCCCCC(=O)Nc3ccccc3N)ccc2O[C@@H]1CN(C)Cc1ccc(C(F)(F)F)cc1 | active
C[C@@H]1CN([C@@H](C)CO)C(=O)c2cccc(NC(=O)Nc3ccccc3)c2O[C@@H]1CN(C)C(=O)Nc1cccc2ccccc12 | active
CN(C)C(=O)c1cccc(-c2cccc(-c3nc(C(=O)NC4CCCCC4)cc4c3[C@@H](CCO)N([S@@](=O)C(C)(C)C)C4)c2)c1 | active
CN1CCCN=C1C=Cc1cccs1.O=C(O)c1cc2ccccc2c(Cc2c(O)c(C(=O)O)cc3ccccc23)c1O | inactive
C[C@@H]1CN([C@@H](C)CO)C(=O)c2cccc(NC(=O)Nc3cccc4ccccc34)c2O[C@H]1CN(C)C(=O)Nc1cccc2ccccc12 | inactive
C[C@@H]1CN([C@H](C)CO)C(=O)c2cccc(NS(=O)(=O)c3ccc(F)cc3)c2O[C@@H]1CN(C)C(=O)Nc1ccc(C(F)(F)F)cc1 | inactive
C[C@H]1CN([C@@H](C)CO)C(=O)c2cc(Br)cnc2O[C@@H]1CN(C)S(C)(=O)=O | inactive
C[C@@H]1CN([C@H](C)CO)C(=O)c2cccc(NC(=O)Nc3ccccc3)c2O[C@H]1CN(C)Cc1ccc(Oc2ccccc2)cc1 | inactive
C[C@@H]1CCCCO[C@@H](CN(C)C(=O)Nc2cccc3ccccc23)[C@@H](C)CN([C@H](C)CO)C(=O)c2cc(NS(=O)(=O)c3ccc(F)cc3)ccc2O1 | inactive
COc1ccc(S(=O)(=O)N(C)C[C@H]2OCCCC[C@@H](C)Oc3ccc(NC(=O)Nc4ccc(C(F)(F)F)cc4)cc3C(=O)N([C@@H](C)CO)C[C@H]2C)cc1 | active
C[C@@H]1CN([C@@H](C)CO)C(=O)c2cc(NC(=O)Cc3cn(C)c4ccccc34)ccc2O[C@@H]1CN(C)Cc1ccc(C(F)(F)F)cc1 | inactive
C[C@@H]1CN([C@@H](C)CO)C(=O)Cc2cc(NC(=O)CCC(F)(F)F)ccc2O[C@@H]1CN(C)S(=O)(=O)c1ccccc1 | inactive
C[C@@H](O)C#Cc1ccc2c(c1)O[C@@H](CN(C)C(=O)C1CCCCC1)[C@@H](C)CN([C@@H](C)CO)S2(=O)=O | inactive
C[C@H](O)C#Cc1ccc2c(c1)O[C@@H](CN(C)C(=O)Cc1ccccn1)[C@H](C)CN([C@@H](C)CO)S2(=O)=O | inactive
C[C@@H]1CN([C@@H](C)CO)C(=O)c2cccc(NC(=O)Nc3ccc(C(F)(F)F)cc3)c2O[C@@H]1CN(C)Cc1ccc(C(F)(F)F)cc1 | active
O=C(O)Cc1cccc(OCCCN(Cc2cccc(C(F)(F)F)c2Cl)CC(c2ccccc2)c2ccccc2)c1 | inactive

Compound | cytotoxicity call
COc1ccc(S(=O)(=O)N(C)C[C@@H]2Oc3ccc(N(C)C)cc3CC(=O)N([C@@H](C)CO)C[C@H]2C)cc1 | inactive
Cc1noc(C)c1S(=O)(=O)Nc1ccc2c(c1)C(=O)N([C@@H](C)CO)C[C@@H](C)[C@H](CN(C)C(=O)NC(C)C)O2 | inactive
CN(C)CC#Cc1ccc([C@H]2[C@@H](CO)N3CCCCN(C(=O)CN(C)C)C[C@H]23)cc1 | inactive
CC1NC(=O)C2CCCN2C(=O)C(CC(N)=O)NC(=O)C2CSSCC(N)C(=O)NC3CSSCC(NC1=O)C(=O)NC(C(C)O)C(=O)NCC(=O)NC(C(=O)NC(Cc1ccc(O)cc1)C(=O)O)CSSCC(NC(=O)C(Cc1ccc(O)cc1)NC(=O)C(CCC(=O)O)NC3=O)C(=O)N2 (stereo not drawn) | inactive
Cc1ccc(S(=O)(=O)Nc2ccc3c(c2)C(=O)N([C@@H](C)CO)C[C@H](C)[C@@H](CN(C)C(=O)Nc2cccc4ccccc24)OCCCC[C@@H](C)O3)cc1 | inactive
COc1ccc(-c2ccc3c(c2)O[C@H](CN(C)CC2CCOCC2)[C@@H](C)CN([C@@H](C)CO)S3(=O)=O)cc1 | inactive
COCC(=O)N1C[C@H](C)[C@H](OC)CN(C)C(=O)c2cc(NC(=O)c3cc(C)on3)ccc2OC[C@H]1C | inactive
C[C@@H]1CN([C@H](C)CO)C(=O)Cc2cc(NS(=O)(=O)c3cccs3)ccc2O[C@@H]1CN(C)Cc1ccc(Oc2ccccc2)cc1 | active
Cc1ccccc1-c1ccc2c(c1)O[C@@H](CN(C)C(=O)Nc1ccc(C(F)(F)F)cc1)[C@@H](C)CN([C@@H](C)CO)S2(=O)=O | active
Cc1cccc[n+]1C | inactive
C[C@@H]1CCCCO[C@H](CN(C)Cc2ccc(Cl)c(Cl)c2)[C@@H](C)CN([C@H](C)CO)C(=O)c2cc(NS(=O)(=O)c3ccc(Cl)cc3)ccc2O1 | inactive
C[C@H](CO)N1C[C@H](C)[C@@H](CN(C)Cc2ccc(Cl)c(Cl)c2)Oc2ccc(NS(=O)(=O)c3ccccc3)cc2CC1=O | inactive
N#Cc1ccc(-c2cccs2)nc1 | inactive
C[C@H]1CN([C@@H](C)CO)C(=O)Cc2cc(NC(=O)Nc3cccc4ccccc34)ccc2O[C@H]1CN(C)Cc1ccc(C(F)(F)F)cc1 | active
CO[C@H]1C[C@@H](O[C@@H]2/C(C)=C/C[C@@H]3C[C@@H](C[C@]4(CC[C@H](C)[C@@H](C5CCCCC5)O4)O3)OC(=O)[C@@H]3C=C(C)/C(=N/O)[C@H]4OC/C(=C\C=C\[C@@H]2C)[C@]43O)O[C@@H](C)[C@@H]1O | inactive
O=C(CN1CCOCC1)NCC[C@@H]1CC[C@@H](NC(=O)c2ccccc2F)[C@@H](CO)O1 | active
C[C@H]1CCN=C(N)S1 | inactive
O=C(O)[C@H]1C[C@H]2C(=O)NCC(=O)N2[C@H]1c1ccc(O)cc1 | inactive
C[C@@H]1CCCCO[C@H](CN(C)Cc2ccc(C(=O)O)cc2)[C@H](C)CN([C@@H](C)CO)C(=O)c2cc(NS(=O)(=O)c3ccc(F)cc3)ccc2O1 | inactive
C[C@@H]1CN([C@@H](C)CO)C(=O)c2cccc(NC(=O)c3nc4ccccc4s3)c2O[C@@H]1CN(C)S(=O)(=O)c1cn(C)cn1 | inactive
Cc1noc(C)c1NC(=O)Nc1cccc2c1O[C@H](CN(C)Cc1ccc(C(F)(F)F)cc1)[C@@H](C)CN([C@@H](C)CO)C2=O | inactive
CC(C)NC(=O)Nc1ccc2c(c1)CC(=O)N([C@@H](C)CO)C[C@@H](C)[C@H](CN(C)S(=O)(=O)c1ccc(Cl)cc1)O2 | inactive

— the antibiotic and cytotoxicity screens of Wong et al. (2023)
